Consider six compounds from PubChem BioAssay AID602253 (Broad Institute, 2012).

Measured potencies and affinities stand elsewhere. Calls of active or inactive are those of the source.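 How the source made its calls: active means compounds lowering polarization whose fitted half-maximal concentration is at most twice their top tested dose; inconclusive means flat curve with 30 to 70 percent inhibition, or poor fit; inactive means the rest.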

In the experiment the target is Golgi-associated PDZ and coiled-coil motif-containing protein (Homo sapiens) (UniProt Q9HD26). The experiment in a line: CAL PDZ domain peptide-binding inhibitors, dose response, biochemical, fluorescence polarization, Cer-tagged CAL PDZ, dry powder (AID 602253). The settings on record: Purified CAL PDZ, TMR-peptide fluorescence polarization, 1 h; series mostly up to 35 µM; activity change, negative = inhibition: at the top concentration. (Polarisation of emitted light reports the rotation of a fluorescent probe.)
With `O=C(O)CSc1cc(NS(=O)(=O)c2ccc(Br)cc2)c2ccccc2c1O`, the “activity change, negative = inhibition” value was -4.08% (inactive).
For the compound `COc1ccc(S(=O)(=O)Nc2cc(SCC(=O)O)c(O)c3ccccc23)cc1`, the “activity change, negative = inhibition” value is -3.93% (inactive).
The figure for `O=C(O)CSc1cc(NS(=O)(=O)c2ccc(Cl)cc2)c2ccccc2c1O` is -5.53% (inactive); for `O=S(=O)(Nc1cc(Sc2ccccc2)c(O)c2ccccc12)c1ccc(Cl)cc1` it is -3.34% (inactive).
Regarding `O=S(=O)(Nc1ccc(O)c2ccccc12)c1ccccc1`, the “activity change, negative = inhibition” value is -3.92% (inactive).
The figure for `CCOc1ccc(S(=O)(=O)Nc2cc(SCC(=O)O)c(O)c3ccccc23)cc1` is -2.74% (inactive).
